Sampled rows, rich in hits. Any-hit rate of the full collection: about 8.1%.
MCF10A rerep: A quantitative high throughput screen for small molecules that induce DNA re-replication in MCF 10a normal breast cells; Potency, µM (highest dose often 46.1 µM), for the others: top-dose activity, positive = re-replication, actives largely listed as activators; MCF 10A DNA re-replication, Hoechst nuclear intensity, 48 h; AID 624296, 2012; 350,000 tested, 2.9% active; note: % of control where 0% means no effect; nearly all actives have a fitted effect of over 50% in size
KB-3-1 cytotox: qHTS assay for MDR1-selective chemotherapeutics: Primary screen using the parental adenocarcinoma cell KB-3-1; KB-3-1 viability, CellTiter-Glo ATP luminescence, 72 h; AID 1347075, 2019; 400,000 tested, 1.4% active; Potency, µM (top dose mostly 46.1 µM), usual class: cytotoxic; note: % is set by controls: 0 for no effect and ±100 for the full control effect; nearly all actives have a fitted effect of over 60% in size
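Cytotoxicity in the drug-sensitive parental line KB-3-1 was scored as loss of CellTiter-Glo luminescence following 72 h incubation with compound. Values come from curve fitting of normalized concentration-response data.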
KB-V1 cytotox: qHTS assay for MDR1-selective chemotherapeutics: Primary screen using the drug-selected MDR subline cells KB-V1; KB-V1 MDR cells viability, CellTiter-Glo, 72 h; Potency, µM (series often up to 46.1 µM), usual class: cytotoxic; 400,000 tested, 3.4% active; AID 1347076, 2019; note: % is set by controls: 0 for no effect and ±100 for the full control effect; nearly all actives have a fitted effect of over 60% in size
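Compound-treated KB-V1 multidrug-resistant cells, 72 h, 37 degrees C; viability by CellTiter-Glo. Fitted qHTS curves give the values.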
SW480 rereplic: A quantitative high throughput screen for small molecules that induce DNA re-replication in SW480 colon adenocarcinoma cells | 340,000 tested, 1.8% active | AID 624297, 2012 | Potency, µM (titrated, usually from 46.1 µM), for the others: at the top dose re-replication activation, usual class: activators | SW480 DNA re-replication, Hoechst DNA content imaging, 48 h; note: % of control where 0% means no effect; nearly all actives have a fitted effect of over 55% in size
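Treated cells incubate 48 hr (37 C, 5% CO2), are stained 40 min with Hoechst, and nuclear fluorescence is enumerated; a rise in nuclei with high DNA signal marks re-replication.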
ELG1 repair inh: qHTS screen for small molecules that inhibit ELG1-dependent DNA repair in human embryonic kidney (HEK293T) cells expressing luciferase-tagged ELG1; HEK293T ELG1-luciferase reporter, luminescence, 16 h; DNA damage induced by 5-fluorouridine; Potency, µM (doses to about 46.1 µM), without a hit: top-dose activity change, negative = inhibition, actives largely listed as inhibitors; 330,000 tested, 2.3% active; note: % is set by controls: 0 for no effect and ±100 for the full control effect; nearly all actives have a fitted effect of over 55% in size
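Quantitative HTS, concentration-response format. 2,000 cells/well co-treated with 5-fluorouridine and compound, 16 hr in 5% CO2 at 37 °C; ONE-Glo luminescence read after 30 min.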
Starred values were filed as active, the others as inactive. Calls come from the whole dose curve; as a rule, active = well fitted curve in the direction sought with a large enough effect; inconclusive = small, poorly fitted or top-dose-only effect, or another doubt; inactive = no such curve, though single readings can be large; an effect the other way counts as inactive or inconclusive. Potency is the fitted concentration of half-maximal effect.

`Cc1cccc(N(C)C(=O)c2cc3c(=O)oc4ccc(C)cc4c3s2)c1` gave KB-3-1 cytotox inactive and KB-V1 cytotox inactive.
For COc1ccc(C2CC(c3ccccc3Br)=NN2c2ccc(S(N)(=O)=O)cc2)cc1 (stereo unspecified) the results were MCF10A rerep inconclusive, KB-3-1 cytotox inactive, KB-V1 cytotox inactive, SW480 rereplic 3.7µM* and ELG1 repair inh -16%.
`Cc1cc(O)c(C2=Nc3ccccc3SC(c3ccc(Cl)cc3)C2)c(=O)o1` (stereo unspecified) gave MCF10A rerep 5.2µM*, KB-3-1 cytotox inactive, KB-V1 cytotox inconclusive and ELG1 repair inh inconclusive.
`O=[N+]([O-])c1ccccc1-c1ccc(C(=S)N2CCCC2)o1` gave MCF10A rerep -22%, KB-3-1 cytotox inactive, KB-V1 cytotox inactive, SW480 rereplic 8.2µM* and ELG1 repair inh inconclusive.
`CCN(CC)c1ccc(C2C(C(=O)OC(C)C)C(=O)CC(C)(O)C2C(=O)OC(C)C)cc1` (stereo unspecified) gave MCF10A rerep 14%, KB-3-1 cytotox inactive, KB-V1 cytotox 18µM*, SW480 rereplic 1% and ELG1 repair inh inconclusive.
Screening CN(C(=O)CSc1nc2ccc(NC(=O)c3cccc(F)c3)cc2s1)c1ccccc1 returned KB-3-1 cytotox inconclusive and KB-V1 cytotox 9.2µM*.
Screening O=C(Nc1nc(-c2cccnc2)cs1)c1cccc([N+](=O)[O-])c1 returned MCF10A rerep -4%, KB-3-1 cytotox inactive, KB-V1 cytotox inactive, SW480 rereplic -5% and ELG1 repair inh inconclusive.
Screening CCc1ccc2oc(C(=O)NCC(c3ccc(Cl)cc3)N3CCOCC3)c(C)c2c1 (stereo unspecified) returned KB-3-1 cytotox inactive and KB-V1 cytotox inactive.
Screening CCC(C(=O)Nc1ccc(C(C)=O)cc1)n1cnc2nc3c(cc2c1=O)CCCC3 (stereo unspecified) returned KB-3-1 cytotox inactive and KB-V1 cytotox inactive.
Screening CCOc1ccc2nc(NC(=O)C3CCCN(S(=O)(=O)c4c(C)noc4C)C3)sc2c1 (stereo unspecified) returned MCF10A rerep inconclusive, KB-3-1 cytotox inactive, KB-V1 cytotox inconclusive, SW480 rereplic -2% and ELG1 repair inh inconclusive.
For CCOC(=O)CSc1nc(Nc2ccc3c(c2)OCO3)c2ccccc2n1 the results were MCF10A rerep -4%, KB-3-1 cytotox inactive, KB-V1 cytotox inactive, SW480 rereplic 1% and ELG1 repair inh -28%.
`COc1ccc2c(c1)c1c3n2CCN(C)C3=NCC1` gave MCF10A rerep inconclusive, KB-3-1 cytotox inactive, KB-V1 cytotox inactive, SW480 rereplic -11% and ELG1 repair inh 3%.
`O=C(CCn1cccc1)NCc1ccccc1` gave MCF10A rerep -6%, KB-3-1 cytotox inactive, KB-V1 cytotox inactive, SW480 rereplic 12% and ELG1 repair inh 6%.
For Nc1n[nH]c(N)c1N=Nc1ccccc1 the results were MCF10A rerep -13%, KB-3-1 cytotox inactive, KB-V1 cytotox inactive, SW480 rereplic 16µM* and ELG1 repair inh 11%.
`COc1ccccc1NC(=O)C1=C(C)Nc2nnnn2C1c1cc(Br)c(O)c(OC)c1` (stereo unspecified) gave KB-3-1 cytotox inactive and KB-V1 cytotox inactive.
Screening CCCc1cc(=O)[nH]c(SCC(=O)N2N=C(c3ccc(Cl)cc3)CC2c2ccco2)n1 (stereo unspecified) returned MCF10A rerep inconclusive, KB-3-1 cytotox inconclusive, KB-V1 cytotox 21µM*, SW480 rereplic -8% and ELG1 repair inh 15%.
`COCCNc1ncnc2c1cnn2-c1cc(Cl)ccc1C` gave KB-3-1 cytotox inactive and KB-V1 cytotox inactive.
For Cc1ccc(Cn2cc(CN3CC(N4CCN(CCN(C)C)CC4)CS3(=O)=O)nn2)cc1 (stereo unspecified) the results were KB-3-1 cytotox inactive and KB-V1 cytotox inactive.
For Cc1ccccc1CN1C(=O)c2ccccc2S(=O)c2ccc(C(=O)N3CCOCC3)cc21 (stereo unspecified) the results were KB-3-1 cytotox inactive and KB-V1 cytotox inactive.
Screening CCNC(=S)NNC(=O)c1cc(-c2cccc(C)c2)nc2ccccc12 returned MCF10A rerep 2%, KB-3-1 cytotox inconclusive, KB-V1 cytotox inconclusive, SW480 rereplic -9% and ELG1 repair inh inconclusive.
For CCn1c(/C=C/c2ccccc2Cl)nc2ccccc2c1=O the results were MCF10A rerep 16µM*, KB-3-1 cytotox inactive, KB-V1 cytotox inactive, SW480 rereplic inconclusive and ELG1 repair inh inconclusive.
For COc1ccccc1/C=C/c1nc(S(=O)(=O)c2ccccc2)c(N(C)C)o1 the results were MCF10A rerep 21µM*, KB-3-1 cytotox inactive, KB-V1 cytotox inactive, SW480 rereplic inconclusive and ELG1 repair inh -7%.
O=C(Cn1nc(C(=O)O)c2ccccc2c1=O)Nc1ccc(Cl)c(S(=O)(=O)N2CCOCC2)c1 was read as MCF10A rerep -1%, KB-3-1 cytotox inactive, KB-V1 cytotox inactive, SW480 rereplic 6% and ELG1 repair inh -2%.
`Cc1nc(C)c(CCNS(=O)(=O)c2ccc(C)c(C)c2)s1` gave KB-3-1 cytotox inconclusive and KB-V1 cytotox 21µM*.
For Cc1ccc(NC2CCCN(C(=O)CCCN3CCCCC3=O)C2)cc1C (stereo unspecified) the results were MCF10A rerep 9%, KB-3-1 cytotox inactive, KB-V1 cytotox inconclusive, SW480 rereplic -3% and ELG1 repair inh 16%.
Screening Cc1ccc2cc(CN(Cc3ccco3)C(=O)NC3CCCCC3)c(=O)[nH]c2c1C returned MCF10A rerep 28%, KB-3-1 cytotox inactive, KB-V1 cytotox inconclusive, SW480 rereplic 13% and ELG1 repair inh 7.3µM*.
Cc1cccc(C)c1N1CCN(C(c2cc3ccccc3o2)c2nnnn2C(C)(C)C)CC1 (stereo unspecified) was read as KB-3-1 cytotox 5.8µM* and KB-V1 cytotox 2.6µM*.
`c1ccc(-c2ccc3c(c2)c2c4n3CCN=C4CCC2)cc1` gave MCF10A rerep 8.2µM*, KB-3-1 cytotox inconclusive, KB-V1 cytotox 10µM*, SW480 rereplic inconclusive and ELG1 repair inh -11%.

Screening results (PubChem BioAssay)
